Assay outcomes: PubChem, National Center for Advancing Translational Sciences (NCATS)
Compounds with a hit are over-represented: about 12% of the library has one in this group of screens.
Pf growth 48h = inhibits P. falciparum growth in the first generation, 48 h; 5.9% of 310,000 active; AID 504832; P. falciparum luciferase growth in erythrocytes, 48 h; Potency, µM (doses to about 28.7 µM), for the others: at the highest dose activity change, negative = inhibition, usual class: inhibitors; further: on the % scale 0 is the no-effect control and ±100 the full control effect
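First compound was added to culture medium, then infected red cells at 0.1% parasitemia and 2% hematocrit (final). After incubation at 37 C under 5% CO2, luciferase detection reagent was dispensed and light output recorded.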
AmpC inh detg = inhibitors of E. coli AmpC beta-lactamase with detergent; AID 485294; 0.041% of 370,000 active; AmpC hydrolysis of nitrocefin, absorbance 480 nm, 0.01% Triton; Potency, µM (titrated, usually from 114 µM), inactives show at the highest dose activity change, negative = inhibition, hits mostly inhibitors;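 further: 0% = no-compound wells and -100% = no-enzyme wells; nearly all actives have a fitted effect of over 25% in size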
Target sequence (P00811 whole entry, looked up): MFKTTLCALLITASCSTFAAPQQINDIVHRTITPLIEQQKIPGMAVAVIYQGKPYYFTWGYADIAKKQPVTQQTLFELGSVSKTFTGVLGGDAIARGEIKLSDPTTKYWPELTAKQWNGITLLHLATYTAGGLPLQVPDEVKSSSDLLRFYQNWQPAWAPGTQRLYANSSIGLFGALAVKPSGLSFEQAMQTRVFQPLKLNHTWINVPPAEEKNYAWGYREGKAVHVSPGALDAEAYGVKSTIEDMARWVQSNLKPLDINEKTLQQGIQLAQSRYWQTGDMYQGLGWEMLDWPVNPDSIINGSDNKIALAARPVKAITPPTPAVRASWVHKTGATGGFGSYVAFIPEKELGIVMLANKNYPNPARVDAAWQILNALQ
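AmpC (5.3 nM in the dispensed reagent) in 20 mM phosphate pH 7.0 with 0.01% (detergent screen) or 0.0001% Triton X-100 was preincubated with compounds for 15 min at room temperature. Nitrocefin was then added from an 800 uM solution, and hydrolysis was followed at 480 nm.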
Sm TGR block = inhibitors of Schistosoma mansoni thioredoxin glutathione reductase. AID 485364. Potency, µM (top dose mostly 114 µM), for inactives: at the highest dose activity change, negative = inhibition, actives largely listed as inhibitors. 3% of 360,000 active. purified TGR, DTNB reduction, TNB absorbance 405 nm; further: on the % scale 0 is the no-effect control and ±100 the full control effect; nearly all actives have a fitted effect of over 60% in size
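First, TGR (20 nM dispensed) and NADPH were mixed with compound. Second, a 15 min room-temperature incubation followed. Third, further NADPH and then DTNB were added to start the reaction. Finally, TNB absorbance was monitored kinetically.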
AmpC inh no detg = inhibitors of E. coli AmpC beta-lactamase without detergent; AmpC nitrocefin hydrolysis, absorbance 480 nm, 0.0001% Triton; Potency, µM (series often up to 57.1 µM), without a hit: top-dose activity change, negative = inhibition, hits mostly inhibitors; P00811; 0.52% of 330,000 active;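 further: plate controls were no compound for no effect and no enzyme for full effect; nearly all actives have a fitted effect of over 20% in size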
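20 mM phosphate pH 7.0 + 0.01% (detergent screen) or 0.0001% Triton X-100; 5.3 nM AmpC reagent; cpd preinc 15 min RT; nitrocefin (800 uM stock) to start; A480 q20 s × 4 min; Activity was normalised to no-enzyme and no-compound control wells.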
SARS PLP yeast = SARS-CoV PLP inhibition in yeast | Potency, µM (series often up to 32.9 µM), for inactives: top-dose activity, positive = growth rescue, most hits filed as activators | S. cerevisiae expressing SARS-CoV PLpro, growth rescue | AID 485353 | 0.19% of 330,000 active; calls by dose curve; further: 0% is about no effect; nearly all actives have a fitted effect of over 55% in size
Pf growth 96h = inhibits malaria parasite growth, 96 h. P. falciparum luciferase reporter growth, 96 h. Potency, µM (highest dose often 28.7 µM), for inactives: top-dose activity change, negative = inhibition, most hits filed as inhibitors. 6.9% of 320,000 active. AID 504834; further: on the % scale 0 is the no-effect control and ±100 the full control effect
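Two-generation exposure (96 h) targets delayed-death phenotype. Reporter parasites carrying integrated firefly luciferase, in red cells at 2% hematocrit and 0.05% parasitemia final, kept at 37 C, 5% CO2; luminescence loss indicates inhibition.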
Numbers without * were called inactive; ? = inconclusive; · = no result given; ! = not confirmed by another sample; [ ] = another dose, or the depositor's remark. Unless noted, the call rests on the fitted dose curve; in most records, active means well fitted curve in the direction sought with a large enough effect; inconclusive means small, poorly fitted or top-dose-only effect, or another doubt; inactive means no such curve, though single readings can be large; an effect the other way counts as inactive or inconclusive. Potency means the concentration at half of the fitted maximal effect.

SMILES	Pf growth 48h	AmpC inh detg	Sm TGR block	AmpC inh no detg	SARS PLP yeast	Pf growth 96h
COc1cc(C(=O)OCc2cc(=O)n3ccsc3n2)cc(OC)c1OC	·	6%	2%	·	·	·
CCOc1ccc(CNC(=O)C2Cc3cc(S(=O)(=O)N4CCCCCC4)ccc3N2C(C)=O)cc1 (stereo not drawn)	·	1%	-2%	·	·	·
CC(C)(C)c1ccc(C(=O)c2c[nH]c(C(=O)NCCCn3ccnc3)c2)cc1	12µM*	-2%	6%	17%	-4%	7.4µM*
COc1ccc(OCC(=O)OCc2cc(=O)n3cc(C)sc3n2)cc1	·	-7%	-5%	·	·	·
O=C(CSCC(=O)Nc1ccccc1)N/N=C/c1c(O)ccc2ccccc12	2.6µM*	3%	-13%	-41%	29%	1.9µM*
Cc1cccc(Cn2cnc3c(nnn3Cc3ccc(Cl)cc3)c2=O)c1	?	-3%	-13%	-20%	-20%	4.1µM*
O=C(CCCN1C(=O)c2ccccc2C1=O)Nc1c2c(nc3c1CCC3)CCC2	?	-15%	?	4%	3%	0.47µM*
COc1cc2c(cc1OC)-c1cc(Nc3cccc(F)c3)nc(=O)n1CC2	?	-6%	-5%	-28%	-5%	4.1µM*
COc1ccc(C(=O)Nc2ccc(NC(C)=O)cc2)cc1S(=O)(=O)N1CCCC1	?	-3%	-16%	-18%	3%	?
O=[N+]([O-])c1ccc2sc(SCc3nc4ccccn4c3Br)nc2c1	4%	1%	-14%	-16%	10%	-83%
Cc1cccc(Sc2ccc([N+](=O)[O-])cn2)c1	0%	?	1%	-17%	-3%	13%
CS(=O)(=O)N1CCC(Oc2cccc(C(=O)NCCCOc3cccnc3)c2)CC1	-5%	0%	-23%	34%	·	-30%
OCC1(CCOc2ccccc2)CCN(Cc2ccc(OC(F)F)cc2)CC1	8%	1%	-5%	58%	0%	10µM*
COc1ccc(/C=N/Nc2nc(-c3ccc(C)cc3)c(NC(C)=O)s2)cc1	2.3µM*	-10%	4%	-26%	11%	4.7µM*
COc1cc(NC(=O)c2ccccc2F)ccc1NC(=O)c1ccccc1Cl	5%	-8%	19%	-22%	-1%	72%
COc1ccc(/C=N/NC(=O)c2ccoc2C)cc1COc1c(C)cccc1C	?	1%	4%	-18%	-39%	10µM*
O=S(=O)(c1ccc2nc(N3CCN(c4ccc(F)cc4)CC3)ccc2c1)N1CCCCC1	3%	0%	-5%	-21%	0%	13µM*
CCOC(=O)[C@H]1[C@H]2COc3ccc(Cl)cc3[C@@H]2N2C(=O)CN(Cc3ccc(OC)cc3)C(=O)[C@@]12C	7.4µM*	3%	-3%	152%	?	6.6µM*
CN(Cc1c(F)cccc1Cl)C(=O)CCc1c[nH]c2ccccc12	-14%	-9%	-3%	-35%	-4%	?
COc1ccccc1CCNC(=O)C(=O)NCC(c1cccs1)S(=O)(=O)c1ccccc1 (stereo not drawn)	·	3%	-15%	·	·	·
Cc1ccccc1NC(=O)COc1coc(CN2CCN(c3ccccc3)CC2)cc1=O	?	0%	-16%	35%	2%	-21%
Cc1cc(NC(=O)CSc2nnc(COc3ccccc3)n2Cc2ccco2)no1	-16%	-13%	-8%	10%	-11%	8.3µM*
CC1CC(C)CN(CCCNC(=O)c2cc3c(s2)-c2ccccc2OC3)C1 (stereo not drawn)	2.9µM*	4%	14%	41%	9%	20%
COc1ccc(-c2nc3c4cnn(-c5ccccc5F)c4ncn3n2)cc1	·	-2%	4%	·	·	·
COc1ccc(CCNC(=O)COC(=O)CSc2ccc([N+](=O)[O-])cc2)cc1OC	?	?	-8%	-11%	4%	?
SMILES	Pf growth 48h	AmpC inh detg	Sm TGR block	AmpC inh no detg	SARS PLP yeast	Pf growth 96h
CCCCNc1cc(Cl)nc(N)n1	41%	-1%	9%	-30%	1%	39%
COc1ccc(Br)cc1CNC(=O)c1cc(=O)[nH]c2ccc(S(=O)(=O)N3CCCCC3)cc12	·	-2%	2%	·	·	·
COC(=O)N=Nc1c(O)n(Cc2ccccc2)c2ccccc12	-16%	-2%	12%	-21%	-1%	3%
COC(=O)C1=C(C)NC(C)=C(C(=O)OC)C1c1ccc(-c2cccc([N+](=O)[O-])c2)o1	?	-7%	40µM*	-47%	0%	?
Cc1cccc(N(Cc2cc3ccc(C)cc3[nH]c2=O)C(=O)c2ccco2)c1	?	12%	4.5µM*	-10%	0%	10µM*
CCOc1ccc(OCC)c(NC(=O)CCC(=O)N2CCOc3ccccc32)c1	·	10%	0%	·	·	·
Cc1ccc(NC(=S)NC2CCSc3ccccc32)cc1C (stereo not drawn)	?	-4%	5%	11µM*	-11%	?
O=[N+]([O-])c1ccccc1/C=N/OCc1ccccc1	106%	-6%	-10%	-18%	-4%	108%
CCn1c(COc2ccccc2)nc2ccccc21	-19%	-8%	-21%	-10%	17%	484%
Cc1ccc(OCC(=O)c2ccc3c(c2)CCCC3)cc1C	72%	-2%	17%	-12%	-11%	0%
Cc1ccc(C(=O)NCc2ccc(N(C)C)cc2)cc1NC(=O)c1nsc2ccccc12	·	-8%	-17%	·	·	·
Cc1cccc2c(=O)cc(CSc3ccccc3NC(=O)c3cccc(Cl)c3)[nH]c12	·	19%	-1%	·	·	·
O=C(Cn1ncc(Cl)c(Cl)c1=O)c1ccc(Cl)cc1	-29%	-6%	?	-29%	-52%	?
COc1ccc(C(=O)OCC(=O)NCCN2C(=O)CSC2=O)cc1	2%	-7%	-1%	-25%	-1%	58%
N#Cc1c(N2CCCCC2)nc(N)c2c(N)nc3c(c12)CC(c1ccccc1)O3 (stereo not drawn)	5.9µM*	?	-11%	-27%	1%	4.1µM*
OCCCc1nc2n(n1)C(c1cccs1)C=C(c1ccc(Br)cc1)N2 (stereo not drawn)	?	-12%	25µM*	116%	-18%	?
CNC(=O)CSc1nnc(-c2ccco2)n1-c1ccccc1OC	16%	-9%	79µM*	-3%	9%	?
COc1ccc(N(C(=O)c2ccc(Cl)cc2)S(=O)(=O)c2ccc(C)cc2)cc1	·	16%	-3%	·	·	·
